Screening results deposited in PubChem by NMMLSC.
Hits are enriched below; roughly 1.8% of the tested compounds scored in any of these assays.
Myeloid diff 2: compounds promoting myeloid differentiation | ER-HoxA9 myeloid progenitors, lysozyme-GFP differentiation, flow cytometry | calls only at 10 µM | 360,000 tested, 1% active | AID 624256;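 active = normalized GFP-positive differentiation at or above the plate's own cutoff, the solvent-only control mean plus 3 SD; inconclusive = no clear call, values can overlap the other calls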;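 note: cells exposed to compound for four days before flow analysis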
RPL19A TOR yeast: alters RPL19A-GFP fluorescence in TOR pathway yeast screen | percent response vs DMSO, % at 10 µM | 330,000 tested, 0.3% active | AID 2025 | S. cerevisiae RPL19A-GFP strain, flow cytometry, 3 h; stronger effect = lower value;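 active = percent response vs DMSO below 50%; inconclusive = fewer than 70 events counted for the yeast strain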;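 note: median channel GFP fluorescence of the barcoded RPL19A-GFP strain; ratio of sample median GFP to plate DMSO average so 100% = DMSO; lower means less RPL19A-GFP as with rapamycin TOR inhibition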
AGP1-GFP MLPCN: alters AGP1-GFP fluorescence in TOR pathway yeast screen. S. cerevisiae AGP1-GFP multiplex flow cytometry, 3 h; GFP as percent of DMSO wells. GFP response vs DMSO, % at 10 µM. 320,000 tested, 0.02% active. AID 2066;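 active = GFP response relative to DMSO above a set limit, near screen average plus 3 SD, cut at about 150% in these data; inconclusive = fewer than 70 cells counted for the yeast strain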;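 note: median GFP channel fluorescence of the gated AGP1 strain per well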
LAP4-GFP MLPCN: yeast TOR pathway LAP4-GFP modulation | S. cerevisiae LAP4-GFP multiplex, flow cytometry GFP, 3 h; median GFP as percent of DMSO wells | GFP response vs DMSO, % at 10 µM | 320,000 tested, 0.34% active;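 active = GFP response vs DMSO above a set limit, about the screen mean plus 3 SD, cut at about 150% in these data; inconclusive = under 70 cell events counted for the yeast strain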
MEP2-GFP yeast: modulators of TOR pathway MEP2-GFP in S. cerevisiae; S. cerevisiae MEP2-GFP strain, flow cytometry GFP, 3 h; 100% = DMSO control level; GFP response vs DMSO, % at 10 µM; 330,000 tested, 0.51% active;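 active = GFP response versus DMSO above a set limit, roughly screen mean plus 3 SD, cut at about 180% in these data; inconclusive = fewer than 70 cells counted for a yeast strain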;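 note: median GFP fluorescence of the barcode-gated MEP2-GFP cells per well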
CIT2 TOR yeast: yeast TOR pathway CIT2-GFP modulation | S. cerevisiae CIT2-GFP strain, flow cytometry, 3 h; 100 means same as DMSO wells | GFP response vs DMSO, % at 10 µM | 320,000 tested, 0.065% active;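 active = GFP response relative to DMSO above a set limit, near the screen mean plus 3 SD, cut at about 150% in these data; inconclusive = Fewer than 70 cells measured for a yeast strain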;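 note: ratio of well median GFP fluorescence to mean of DMSO wells on the plate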
* hit, by the source's call; [ ] = dose if it differs, or a comment.

How did O=C(CC1CC1)N[C@@H]1CC[C@@H](CCNS(=O)(=O)c2ccc(F)cc2)O[C@@H]1CO do in these assays?
Myeloid diff 2: inactive

Results for C1CCN(c2nc(N3CCCCC3)nc(N3CCNCC3)n2)CC1 ?
Myeloid diff 2: inactive; RPL19A TOR yeast: 92; AGP1-GFP MLPCN: 82; LAP4-GFP MLPCN: 99; MEP2-GFP yeast: 218*[may fluoresce violet]; CIT2 TOR yeast: inconclusive

Results for O=C(/C=C/c1ccc([N+](=O)[O-])cc1)Nc1cccc(C(=O)Nc2ccccc2C(=O)O)c1 ?
Myeloid diff 2: active; RPL19A TOR yeast: 101; AGP1-GFP MLPCN: 102; LAP4-GFP MLPCN: 99; MEP2-GFP yeast: 103; CIT2 TOR yeast: 101

Results for COc1ccccc1NC(=O)OCC#CCOC(=O)Nc1ccccc1OC ?
Myeloid diff 2: inactive; RPL19A TOR yeast: 103; AGP1-GFP MLPCN: 95; LAP4-GFP MLPCN: 97; MEP2-GFP yeast: 110; CIT2 TOR yeast: 99

Results for COc1ccc2c(c1)C=Cc1ccccc1O2 ?
RPL19A TOR yeast: 96; AGP1-GFP MLPCN: 96; LAP4-GFP MLPCN: 150*; MEP2-GFP yeast: 92; CIT2 TOR yeast: 89

How did COc1ccc(-c2nnn(CC(=O)N(Cc3cccs3)C(C)C(=O)NC3CCCC3)n2)cc1OC (configuration not stated) do in these assays?
Myeloid diff 2: active; RPL19A TOR yeast: 98; AGP1-GFP MLPCN: 98; LAP4-GFP MLPCN: 100; MEP2-GFP yeast: 96; CIT2 TOR yeast: 94

Results for COc1ccc(OC)c(N(CC(=O)N2CCCC2)S(=O)(=O)c2ccc(OC)c(OC)c2)c1 ?
Myeloid diff 2: inactive; RPL19A TOR yeast: 101; AGP1-GFP MLPCN: 104; LAP4-GFP MLPCN: 95; MEP2-GFP yeast: 105; CIT2 TOR yeast: 108

What do the screens show for `COCCN1C[C@@H](CO)O[C@@H](n2cnc3c(NCCN(C)C)ncnc32)C1`?
Myeloid diff 2: inactive

How did COc1ccccc1NC(=O)C(=O)N/N=C/c1ccc([N+](=O)[O-])s1 do in these assays?
Myeloid diff 2: active

How did COc1ccc(C(N)c2csc(Nc3ncccn3)n2)cc1 (configuration not stated) do in these assays?
Myeloid diff 2: inactive

How did O=C(CSc1nc2ccccc2c(=O)n1Cc1ccco1)c1ccccc1 do in these assays?
Myeloid diff 2: inactive; RPL19A TOR yeast: 95; AGP1-GFP MLPCN: 100; LAP4-GFP MLPCN: 102; MEP2-GFP yeast: 95; CIT2 TOR yeast: 102

Results for Cc1ccc2c(c1)C1CN(C)CCC1N2C(=O)c1cccc(S(=O)(=O)N2CC(C)CC(C)C2)c1 (configuration not stated) ?
Myeloid diff 2: inactive; RPL19A TOR yeast: 103; AGP1-GFP MLPCN: 106; LAP4-GFP MLPCN: 110; MEP2-GFP yeast: 102; CIT2 TOR yeast: 105

Results for O=c1sc2ccccc2c(N2CCN(c3ccccc3)CC2)c1[N+](=O)[O-] ?
Myeloid diff 2: inactive; RPL19A TOR yeast: 99; AGP1-GFP MLPCN: 100; LAP4-GFP MLPCN: 102; MEP2-GFP yeast: 98; CIT2 TOR yeast: 102

How did O=C(NCc1ccc2c(c1)OCO2)c1cc(-c2ccccc2)c(N2CCOCC2)s1 do in these assays?
Myeloid diff 2: inactive; RPL19A TOR yeast: 106; AGP1-GFP MLPCN: 104; LAP4-GFP MLPCN: 100; MEP2-GFP yeast: 103; CIT2 TOR yeast: 100

What do the screens show for `NC(=O)c1nsc(C(=O)N(CC(=O)NCc2ccccc2)c2ccc(F)cc2)c1N`?
Myeloid diff 2: inactive; RPL19A TOR yeast: 64; AGP1-GFP MLPCN: 72; LAP4-GFP MLPCN: 87; MEP2-GFP yeast: 309*[may fluoresce violet]; CIT2 TOR yeast: inconclusive

What do the screens show for `COc1cccc(Oc2ncnc(N)c2[N+](=O)[O-])c1`?
Myeloid diff 2: inactive; RPL19A TOR yeast: 80; AGP1-GFP MLPCN: 24; LAP4-GFP MLPCN: 63; MEP2-GFP yeast: 525*[may fluoresce violet]; CIT2 TOR yeast: inconclusive

Results for O=C(NC1CCCCC1)c1cc2nc3c(c(C(F)(F)F)n2n1)CCCC3 ?
Myeloid diff 2: inactive; RPL19A TOR yeast: 99; AGP1-GFP MLPCN: 100; LAP4-GFP MLPCN: 98; MEP2-GFP yeast: 109; CIT2 TOR yeast: 101

Results for COc1ccc(N2CCN(c3ccc(NC(=O)NN)cc3)CC2)cc1 ?
Myeloid diff 2: inactive; RPL19A TOR yeast: 45*[may fluoresce violet]; AGP1-GFP MLPCN: inconclusive; LAP4-GFP MLPCN: 87; MEP2-GFP yeast: 328*[may fluoresce violet]; CIT2 TOR yeast: inconclusive

Results for CC(C)(C)c1cc(NCc2ccccn2)n2ncc(-c3ccc(Cl)cc3)c2n1 ?
Myeloid diff 2: inactive; RPL19A TOR yeast: 98; AGP1-GFP MLPCN: 100; LAP4-GFP MLPCN: 110; MEP2-GFP yeast: 103; CIT2 TOR yeast: 81

What do the screens show for `CC1(C)NC(=O)N(CC(=O)N2CCCC(C(F)(F)F)C2)C1=O` (configuration not stated)?
Myeloid diff 2: inactive; RPL19A TOR yeast: 96; AGP1-GFP MLPCN: 112; LAP4-GFP MLPCN: 103; MEP2-GFP yeast: 96; CIT2 TOR yeast: 103

Results for COc1ccc(OCc2cc(C(=O)N(C)Cc3nnc(C)o3)no2)c(Cl)c1 ?
Myeloid diff 2: inactive; RPL19A TOR yeast: 101; AGP1-GFP MLPCN: 104; LAP4-GFP MLPCN: 103; MEP2-GFP yeast: 103; CIT2 TOR yeast: 109

How did CCOc1ccc(NC(=O)c2cccc(NC(=O)c3ccccc3)c2)cc1 do in these assays?
Myeloid diff 2: inactive; RPL19A TOR yeast: 105; AGP1-GFP MLPCN: 103; LAP4-GFP MLPCN: 96; MEP2-GFP yeast: 101; CIT2 TOR yeast: 116

Results for Cc1cccc(NC2SC(=O)NC2=O)c1 (configuration not stated) ?
Myeloid diff 2: inactive; RPL19A TOR yeast: 101; AGP1-GFP MLPCN: 107; LAP4-GFP MLPCN: 110; MEP2-GFP yeast: 98; CIT2 TOR yeast: 104

Results for CC1CCc2c(C(=O)NCc3cccnc3)csc2C1 (configuration not stated) ?
Myeloid diff 2: inactive; RPL19A TOR yeast: 122; AGP1-GFP MLPCN: 111; LAP4-GFP MLPCN: 148; MEP2-GFP yeast: 159; CIT2 TOR yeast: 169*

What do the screens show for `CCN(C(=O)COC(=O)c1c2c(nc3ccccc13)/C(=C/c1ccccc1)CC(C)C2)C1CCS(=O)(=O)C1` (configuration not stated)?
Myeloid diff 2: active; RPL19A TOR yeast: 107; AGP1-GFP MLPCN: 96; LAP4-GFP MLPCN: 97; MEP2-GFP yeast: 107; CIT2 TOR yeast: 96

Results for CCCNC(=O)c1ccccc1NC(=O)c1ccccc1N(C)S(=O)(=O)c1ccc(C)cc1 ?
Myeloid diff 2: active

How did Clc1ccc(C2=Nc3cc(Cl)ccc3OC2)cc1 do in these assays?
Myeloid diff 2: inactive; RPL19A TOR yeast: 111; AGP1-GFP MLPCN: 96; LAP4-GFP MLPCN: 98; MEP2-GFP yeast: 110; CIT2 TOR yeast: 110

How did NS(=O)(=O)c1ccc(NC2(C(=O)O)CCCC2)cc1 do in these assays?
Myeloid diff 2: active; RPL19A TOR yeast: 100; AGP1-GFP MLPCN: 98; LAP4-GFP MLPCN: 89; MEP2-GFP yeast: 101; CIT2 TOR yeast: 98
